The nature of assay [1]: compounds binding Alexa647 anti-His antibody – biochemical, small-molecule microarray, 635 nm fluorescence, artefact control for SMM control protein annotation, primary screen (AID 1128).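 Note: score merges feature fluorescence with signal-to-noise for each printed compound spot.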 Conditions: higher = more signal.
Assay [2] deals with Human papillomavirus type 1a E7 protein (residues 1-88). The experiment in a line: HPV1a E7 small-molecule binders, primary screen, biochemical, small-molecule microarray, residues 1-88, 635 nm (AID 1129). Conditions: small-molecule microarray binding, fluorescence 635 nm; higher = more signal.
For assay [3], the target named is Focal adhesion kinase 1 (Homo sapiens) (UniProt Q05397). The experiment in a line: PTK2 protein binding on printed compound slides – biochemical, small-molecule microarray, 635/667 nm fluorescence, BSA, DTT, primary screen (AID 1130).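 Note: composite of spot emission at 667 nm and signal to noise over triplicate slides.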 Conditions: 635 nm fluorescence, higher = more signal.
Sequence of Focal adhesion kinase 1 (Homo sapiens) (Q05397 whole entry, looked up): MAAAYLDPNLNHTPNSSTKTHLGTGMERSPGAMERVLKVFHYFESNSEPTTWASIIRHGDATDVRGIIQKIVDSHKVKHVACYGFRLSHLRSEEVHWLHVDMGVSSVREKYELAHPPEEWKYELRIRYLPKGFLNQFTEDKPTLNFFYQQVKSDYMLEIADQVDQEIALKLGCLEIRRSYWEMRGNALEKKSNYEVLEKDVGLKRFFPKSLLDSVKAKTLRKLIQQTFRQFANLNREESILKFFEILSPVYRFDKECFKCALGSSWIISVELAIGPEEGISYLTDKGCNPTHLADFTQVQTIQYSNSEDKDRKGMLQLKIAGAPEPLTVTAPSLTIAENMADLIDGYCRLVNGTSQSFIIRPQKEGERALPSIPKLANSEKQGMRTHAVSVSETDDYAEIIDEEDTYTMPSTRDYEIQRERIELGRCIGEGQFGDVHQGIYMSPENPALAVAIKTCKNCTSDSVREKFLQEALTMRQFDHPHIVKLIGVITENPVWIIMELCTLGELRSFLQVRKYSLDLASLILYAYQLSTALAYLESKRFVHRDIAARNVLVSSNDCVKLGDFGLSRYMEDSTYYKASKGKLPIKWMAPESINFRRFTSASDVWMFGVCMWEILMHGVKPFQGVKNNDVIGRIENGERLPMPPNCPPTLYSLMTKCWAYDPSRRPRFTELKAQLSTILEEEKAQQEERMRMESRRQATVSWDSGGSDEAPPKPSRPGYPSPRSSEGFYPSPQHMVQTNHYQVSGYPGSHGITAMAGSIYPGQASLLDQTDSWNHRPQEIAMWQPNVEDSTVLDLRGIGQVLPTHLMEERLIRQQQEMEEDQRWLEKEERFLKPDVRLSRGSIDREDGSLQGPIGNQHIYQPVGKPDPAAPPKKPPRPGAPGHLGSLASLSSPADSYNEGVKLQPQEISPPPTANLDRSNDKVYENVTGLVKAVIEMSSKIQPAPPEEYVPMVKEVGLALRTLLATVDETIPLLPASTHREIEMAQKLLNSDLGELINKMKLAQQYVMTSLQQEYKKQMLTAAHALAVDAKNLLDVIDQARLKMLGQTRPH
In assay [4] the test system is Fibrinogen (Alexa647-labelled). Kind of assay: Alexa647-fibrinogen binding to printed small molecules – biochemical, small-molecule microarray, 635/667 nm fluorescence, artefact control for SMM control-protein annotation, profiling panel (AID 1131).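 Note: z-score merges 667 nm fluorescence with per-spot signal-to-noise over triplicate slides.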 Conditions: fibrinogen-A647 binding fluorescence, higher = more signal.
Assay [5] addresses Follistatin (Homo sapiens) (UniProt P19883). Kind of assay: FST protein binding to printed compounds – biochemical, small-molecule microarray, 635/667 nm fluorescence, primary screen (AID 1132). Conditions: 635 nm fluorescence, higher = more signal.
In assay [6] the target is Fibroblast growth factor 2 (Homo sapiens) (UniProt P09038). Kind of assay: basic fibroblast growth factor binding to printed compounds – biochemical, small-molecule microarray, 635/667 nm fluorescence, primary screen (AID 1133). Conditions: FGF2, fluorescence 635/667, higher = more signal.
Sequence of Fibroblast growth factor 2 (Homo sapiens) (P09038 whole entry, looked up): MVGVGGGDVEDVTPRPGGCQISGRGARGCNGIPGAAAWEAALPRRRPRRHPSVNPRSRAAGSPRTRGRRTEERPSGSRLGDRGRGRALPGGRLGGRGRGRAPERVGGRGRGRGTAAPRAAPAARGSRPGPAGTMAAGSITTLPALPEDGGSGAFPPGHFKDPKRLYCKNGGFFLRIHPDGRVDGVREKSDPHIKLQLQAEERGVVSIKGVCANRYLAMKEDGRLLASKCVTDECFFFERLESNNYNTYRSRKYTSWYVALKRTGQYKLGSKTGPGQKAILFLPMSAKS
The nature of assay [7]: JC-1 mitochondrial potential readout, lung cancer cells – cell-based, A549, JC-1 fluorescence, basal, 24 h, 100 nL, profiling panel (AID 1138).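 Note: A549 lung adenocarcinoma cells under basal conditions with no added stimulus; test concentration not given here.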 Conditions: higher = more signal.
The test system of the next assay is Lefty1. The experiment in a line: Lefty1 protein binding to printed compounds – biochemical, small-molecule microarray, 635/667 nm fluorescence, primary screen (AID 1139). Conditions: fluorescence 635/667, higher = more signal.
Assay [8] relates to wheat germ agglutinin (Triticum aestivum), Alexa647-labelled. Kind of assay: Alexa647-WGA lectin binding to printed small molecules – biochemical, small-molecule microarray, 635/667 nm fluorescence, artefact control for SMM control-protein annotation, profiling panel (AID 1140).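 Note: score merges 667 nm feature emission with signal to noise over triplicate slides.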 Conditions: WGA-A647 binding, 635 nm fluorescence, higher = more signal.
Assay [9] has as its target Luciferin 4-monooxygenase (Photinus pyralis) (UniProt P08659). Kind of assay: inhibition of purified Photinus pyralis luciferase – biochemical, luminescence, purified enzyme, 2006 set, primary screen (AID 1141).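 Note: cell-free assay with purified firefly luciferase at 100 ng per well in PBS; test concentration not given here.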 Conditions: purified firefly luciferase, SteadyGlo luminescence, 30 min; higher = more signal, called active from +8 up or from −8 down.
Assay [10] concerns Wnt5a (protein binding on small-molecule microarray). Kind of assay: small molecules binding Wnt5a protein – biophysical, small-molecule microarray, 635/667 nm fluorescence, primary screen (AID 1142).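 Note: fluorescence read at 667 nm with signal to noise per printed feature.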 Conditions: 635 nm fluorescence, higher = more signal.
A short description of assay [11]: ATP-based viability of Huh7 replicon cells – cell-based, CellTiter-Glo luminescence, basal, 48 h, cytotoxicity control for HCV replication inhibitor project, primary screen (AID 1143).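 Note: Huh7 hepatoma cells carrying a hepatitis C replication reporter with no stimulus; test concentration not given here.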 Conditions: higher = more signal, called active from +8 up or from −8 down. A general note: A replicon is a self-replicating genome or part of one, used to study replication in cells.

Assay [12] is described as follows: Pseudomonas biofilm growth suppression – PAO1 strain, BacTiter-Glo luminescence, LB-PBS, primary screen (AID 1144). Conditions: P. aeruginosa PAO1 biofilm, 12 h, higher = more signal.
Assay [13] in a line: basal CRE-LacZ reporter activity in PC12 – cell-based, unstimulated, primary screen (AID 1145). Conditions: no forskolin, luminescence, 4.5 h, higher = more signal, called active from +8 up or from −8 down.
Assay [14] can be described thus: forskolin-driven CRE-LacZ activity in PC12 – cell-based, CRE-LacZ reporter, forskolin-stimulated, primary screen (AID 1146).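 Note: PC12 cells with 6xCRE LacZ reporter stimulated by forskolin 10 µM; beta-galactosidase reporter signal reflecting CREB driven transcription.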 Conditions: luminescence, 4.5 h, higher = more signal, called active from +8 up or from −8 down.
The target in assay [15] is Streptavidin (Streptomyces avidinii) (UniProt P22629). Kind of assay: compounds binding control protein streptavidin – biophysical, small-molecule microarray, 635/667 nm fluorescence, artefact control for SMM compound annotation, primary screen (AID 1147).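 Note: signal reflects streptavidin binding to arrayed compounds as a control protein.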 Conditions: higher = more signal.
Sequence of Streptavidin (Streptomyces avidinii) (P22629 whole entry, looked up): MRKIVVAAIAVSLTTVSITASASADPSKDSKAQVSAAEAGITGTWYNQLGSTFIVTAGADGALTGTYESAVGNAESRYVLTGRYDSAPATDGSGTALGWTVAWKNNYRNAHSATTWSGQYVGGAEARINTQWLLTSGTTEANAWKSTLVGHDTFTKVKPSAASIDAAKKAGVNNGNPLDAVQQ
Assay [16] can be described thus: probe aInhba binding on compound microarray – biochemical, small-molecule microarray, 635/667 nm fluorescence, primary screen (AID 1148).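 Note: score merges 667nm spot fluorescence with signal-to-noise for antibody binding to printed compounds.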 Conditions: higher = more signal.
The target of assay [17] is Torsin-1A (Homo sapiens) (UniProt O14656). Kind of assay: TOR1A wild-type binding on microarray – cell lysate, small-molecule microarray, lysate, 635/667 nm, primary screen (AID 1149). Conditions: COS7 hTOR1A-WT lysate, 635 nm fluorescence, higher = more signal.
Sequence of Torsin-1A (Homo sapiens) (O14656 whole entry, looked up): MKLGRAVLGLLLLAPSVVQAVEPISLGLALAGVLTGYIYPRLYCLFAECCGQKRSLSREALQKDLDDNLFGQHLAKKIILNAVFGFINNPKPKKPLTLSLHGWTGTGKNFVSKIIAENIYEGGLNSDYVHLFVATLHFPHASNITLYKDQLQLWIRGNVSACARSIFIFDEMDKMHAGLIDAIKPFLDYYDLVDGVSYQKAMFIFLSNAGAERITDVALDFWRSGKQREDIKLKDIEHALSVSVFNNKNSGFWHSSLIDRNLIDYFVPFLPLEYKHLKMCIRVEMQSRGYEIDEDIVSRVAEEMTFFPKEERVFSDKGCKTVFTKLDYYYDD
Assay [18] has the same target. The experiment in a line: torsin A mutant lysate binding on microarrays – cell lysate, small-molecule microarray, COS7 lysate, 635/667 nm fluorescence, primary screen (AID 1150).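 Note: score pools 667 nm emission and signal to noise measuring lysate protein binding.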 Conditions: COS7 hTOR1A mutant lysate, 635 nm fluorescence, higher = more signal.
Assay [19] deals with Sonic hedgehog protein (Shh). Kind of assay: Sonic hedgehog microarray binding compounds – biochemical, small-molecule microarray, 635/667 nm fluorescence, primary screen (AID 1151).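 Note: Shh protein binding to compounds spotted on small-molecule microarray slides; score combines spot fluorescence intensity with signal-to-noise across triplicate slides.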 Conditions: 635 nm fluorescence, higher = more signal.

Calls of active or inactive are those of the source. Unless noted, the rule behind the calls is not given here.

Sequence of Follistatin (Homo sapiens) (P19883 whole entry, looked up): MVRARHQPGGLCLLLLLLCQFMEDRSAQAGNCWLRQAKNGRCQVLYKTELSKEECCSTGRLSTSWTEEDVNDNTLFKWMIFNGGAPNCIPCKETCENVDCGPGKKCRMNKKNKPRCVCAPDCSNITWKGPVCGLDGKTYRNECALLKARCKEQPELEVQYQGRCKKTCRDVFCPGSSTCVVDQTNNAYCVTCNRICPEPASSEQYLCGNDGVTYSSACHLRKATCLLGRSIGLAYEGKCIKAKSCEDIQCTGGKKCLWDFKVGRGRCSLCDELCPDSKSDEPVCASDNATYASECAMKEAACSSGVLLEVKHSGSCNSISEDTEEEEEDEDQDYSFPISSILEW
Sequence of Luciferin 4-monooxygenase (Photinus pyralis) (P08659 whole entry, looked up): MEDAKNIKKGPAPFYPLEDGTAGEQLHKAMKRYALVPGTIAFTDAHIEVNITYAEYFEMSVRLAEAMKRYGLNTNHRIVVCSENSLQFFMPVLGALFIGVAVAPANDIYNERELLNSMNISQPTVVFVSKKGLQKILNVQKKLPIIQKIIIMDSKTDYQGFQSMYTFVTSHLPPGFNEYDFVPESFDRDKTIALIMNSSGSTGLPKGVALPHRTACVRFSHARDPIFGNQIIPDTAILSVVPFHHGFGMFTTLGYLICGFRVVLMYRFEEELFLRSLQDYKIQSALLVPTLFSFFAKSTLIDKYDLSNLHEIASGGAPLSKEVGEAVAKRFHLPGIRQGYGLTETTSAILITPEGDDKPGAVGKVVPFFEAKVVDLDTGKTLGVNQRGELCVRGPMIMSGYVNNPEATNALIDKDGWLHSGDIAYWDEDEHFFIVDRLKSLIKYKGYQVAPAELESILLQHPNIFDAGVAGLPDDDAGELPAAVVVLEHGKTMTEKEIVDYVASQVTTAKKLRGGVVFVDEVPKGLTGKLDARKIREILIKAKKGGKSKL

In the case of `COc1ccc(C#Cc2ccc3c(c2)[C@]2(C(=O)N3)[C@H](C(=O)N3CCc4cc(OC)c(OC)cc4C3)[C@H]3C(=O)O[C@H](c4ccccc4)[C@H](c4ccccc4)N3[C@@H]2c2ccc(O)cc2)cc1`, the composite z-score came out at 1.5 in assay [1]; 1.2 in assay [2]; 0.735 in [3]; 0.924 in assay [4]; 0.896 in [5]; 0.465 in assay [6]. For the same compound, the composite z-score in the assay with Lefty1 is 0.374; in assay [8], 0.0376; in [10], 0.219; in [15] it was 1.04; in [16], -0.121; with Torsin-1A (Homo sapiens) [17] it was 1.03. Further, the composite z-score with Torsin-1A (Homo sapiens) [18] worked out at 0.199; in assay [19], 0.466. Also, the z-score in assay [7] is -1.47; in assay [9] it was -0.716 (inactive); in assay [11] it was -0.59 (inactive); in assay [12] it was -1.01 (inactive); in assay [13], -0.141 (inactive); in assay [14], -1.02 (inactive).
Consider `CC1CC/C=C\[C@H]2OC34C=CCN(C(C)C)C(=O)[C@H]3N(CCCCCO)C(=O)[C@@H]4C2C(=O)O1` (stereo not given in full), for which the composite z-score in assay [1] is -1.07; in assay [2] it was -1.71; in assay [3] it was -0.6; in [4], -1.29; in assay [5] it was -0.985; in assay [6] it was -1.17. The composite z-score in the assay on Lefty1 is -1.42; in assay [8], -0.892; in assay [10] it was -0.432; in assay [15] it was -1.16; in [16], -0.157; with Torsin-1A (Homo sapiens) [17] it was -1.14. In addition, the composite z-score was -0.751 in the assay with Torsin-1A (Homo sapiens) [18] and -0.375 in assay [19]. Besides, the z-score is 1.68 in assay [7]; -1.39 (inactive) in [9]; -0.262 (inactive) in assay [11]; 1.39 (inactive) in assay [12]; 1.67 (inactive) in assay [13]; -0.478 (inactive) in [14].
Turning to `C=CCC(OC(C)=O)[C@@H]1[C@@H](N(Cc2cc3ccccc3o2)C(=O)Cc2ccc(F)cc2)c2cc(OCCCO)ccc2N1C(=O)c1ccc2ccccc2n1` (stereo not given in full), the composite z-score was 0.055 in assay [1]; -0.694 in assay [2]; 0.0919 in assay [3]; 0.271 in assay [4]; 0.147 in assay [5]; -0.0144 in [6]. Also, the composite z-score in the assay on Lefty1 was -0.189; in [8], 0.0937; in [10], 0.705; in assay [15] it was 0.0443; in [16], -0.142; with Torsin-1A (Homo sapiens) [17] it was -0.398. In addition, the results for the composite z-score (with Torsin-1A (Homo sapiens) [18]; in assay [19]) were -0.226 and 0.0974, respectively. Also, the z-score is 0.728 in assay [7]; -0.997 (inactive) in assay [9]; 0.252 (inactive) in assay [11]; -0.398 (inactive) in [12]; 3.16 (inactive) in assay [13]; 0.0063 (inactive) in assay [14].
With `C=C(/C(=C/C[C@@H](OC(=O)c1ccncc1)c1ccc(OCCO)cc1)c1cc(C(=O)OC)ccc1OC)C(C)C`, the composite z-score in assay [1] was 0.217; in assay [2], 1.19; in assay [3] it was -0.4; in assay [4], 0.135; in [5], 0.623; in assay [6] it was 0.417. Also, the composite z-score was 0.632 with Lefty1; 0.592 in [8]; 0.308 in assay [10]; 0.747 in assay [15]; -0.271 in assay [16]; 0.0376 with Torsin-1A (Homo sapiens) [17]. Further, the composite z-score was 0.266 with Torsin-1A (Homo sapiens) [18] and 1.7 in assay [19]. For the same compound, the z-score in [7] was 0.628; in [9] it was -0.467 (inactive); in assay [11], -1.79 (inactive); in [12], -0.745 (inactive); in assay [13], 2.06 (inactive); in [14], 0.96 (inactive).
Take `C=CC[C@@]1(C(=O)N2CCCCC2)N=C(c2ccc(OCCCO)cc2)O[C@@H]1c1ccccc1`: the composite z-score in assay [1] was 2.8; in [2], 1.2; in [3], 1.58; in [4], 0.935; in assay [5], 0.939; in assay [6] it was 0.0286. In addition, the composite z-score in the assay with Lefty1 is -0.034; in [8], 1.08; in assay [10] it was 0.18; in assay [15], 0.0319; in assay [16], 0.411; with Torsin-1A (Homo sapiens) [17] it was 0.521. In addition, the composite z-score in the assay with Torsin-1A (Homo sapiens) [18] is 1.22; in assay [19], -0.229. Further, the z-score in assay [7] was 1.9; in [9], -0.952 (inactive); in [11], -3.63 (inactive); in [12], 0.222 (inactive); in assay [13], 1.5 (inactive); in assay [14], -0.134 (inactive).

Source of the values: PubChem BioAssay.
